High-throughput results from PubChem BioAssay.
Only some compounds are listed: those with a hit (about 19% of all), similar ones and a draw of the others.
KB-V1 cytotox: qHTS assay for MDR1-selective chemotherapeutics: Primary screen using the drug-selected MDR subline cells KB-V1; KB-V1 MDR cells viability, CellTiter-Glo, 72 h; hit rate 3.4% among 400,000; Potency, µM (highest dose often 46.1 µM), usual class: cytotoxic; AID 1347076, 2019; note: nearly all actives have a fitted effect of over 60% in size
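KB-V1, DMEM (no phenol red) + 10% FBS; cpd pin-transferred, titration series; 72 h, 37 degrees C; CellTiter-Glo, luminescence. Data normalized, curve-fit.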
KB-3-1 tox: qHTS assay for MDR1-selective chemotherapeutics: Primary screen using the parental adenocarcinoma cell KB-3-1 | KB-3-1 viability, CellTiter-Glo ATP luminescence, 72 h | Potency, µM (top dose mostly 46.1 µM), usual class: cytotoxic | hit rate 1.4% among 400,000 | AID 1347075, 2019; note: nearly all actives have a fitted effect of over 60% in size
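Cytotoxicity measured as CellTiter-Glo luminescence after 72 h at 37 C. Compound titrations were pinned onto drug-naive KB-3-1 parental adenocarcinoma cells grown in DMEM with 10% FBS, and normalized data fitted to concentration-response curves.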
HT1080 IDH1KD tx: qHTS for induction of synthetic lethality in tumor cells producing 2HG: qHTS for the HT-1080-IDH1KD cell line. HT-1080 IDH1 knockdown viability, ATP luminescence, 48 h. Potency, µM (highest dose often 46.1 µM), for inactives: top-dose activity, negative = toxicity, usual class: cytotoxic. hit rate 2% among 360,000;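 note: 0% = DMSO wells and -100% = cell-free medium wells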
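% activity derives from luminescence (CellTiter-Glo), normalised to DMSO and no-cell wells. HT-1080-IDH1KD cells, 750/well, had 48 h compound exposure at 37 °C.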
TDP1 cell CPT: qHTS for Inhibitors of human tyrosyl-DNA phosphodiesterase 1 (TDP1): qHTS in cells in presence of CPT; chicken DT40 Tdp1-/-;hTDP1 cells + 20 nM CPT, ATP luminescence, 48 h; Potency, µM (top dose mostly 46.2 µM), without a hit: top-dose activity change, negative = growth inhibition, actives largely listed as inhibitors; hit rate 12% among 420,000; AID 686979, 2013; note: nearly all actives have a fitted effect of over 55% in size
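Chicken DT40 Tdp1-/- cells complemented with human TDP1, 400 cells/well, exposed to compounds plus 20 nM camptothecin for at least 48 h at 37 C; viability read as ATP content by CellTiter-Glo luminescence.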
DT40 TDP1 no CPT: qHTS for Inhibitors of human tyrosyl-DNA phosphodiesterase 1 (TDP1): qHTS in cells in absence of CPT | DT40 Tdp1-/- hTDP1 cells, no CPT, ATP luminescence, 48 h | Potency, µM (top dose mostly 46.2 µM), for the others: at the highest dose activity change, negative = growth inhibition, most hits filed as inhibitors | hit rate 15% among 420,000 | AID 686978, 2013; note: nearly all actives have a fitted effect of over 55% in size
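A cellular qHTS used chicken DT40 cells lacking endogenous Tdp1 but carrying stably transfected human TDP1. Compounds were applied without camptothecin, and cell growth kinetics were judged by ATP-dependent luminescence after ≥48 hr.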
HT1080-NT tox: qHTS for induction of synthetic lethality in tumor cells producing 2HG: qHTS for the HT-1080-NT fibrosarcoma cell line | hit rate 1.6% among 360,000 | HT-1080-NT fibrosarcoma viability, CellTiter-Glo ATP luminescence, 48 h | Potency, µM (top dose mostly 46.1 µM), without a hit: at the top dose activity, negative = less viability, actives largely listed as cytotoxic | AID 686970, 2013;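 note: NT is the 2HG producing partner of a matched IDH1 knockdown line; 0% = DMSO-treated cells and -100% = media-only wells without cells; nearly all actives have a fitted effect of over 55% in size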
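HT-1080-NT; 750 cells/well; 5% FBS RPMI; 48 h compound, 37 degrees C; CellTiter-Glo luminescence; curve fitting and curve-class assignment.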
The depositor's hits bear a star. Calls come from the whole dose curve; as a rule, active = well fitted curve in the direction sought with a large enough effect; inconclusive = small, poorly fitted or top-dose-only effect, or another doubt; inactive = no such curve, though single readings can be large; an effect the other way counts as inactive or inconclusive. Unless noted, % is set by controls: 0 for no effect and ±100 for the full control effect; potency is the fitted concentration of half-maximal effect.

S=C1SCN(Cc2ccccn2)CN1Cc1ccco1 was read as KB-V1 cytotox inconclusive, KB-3-1 tox inactive, HT1080 IDH1KD tx 15.8µM*, TDP1 cell CPT 6.51µM*, DT40 TDP1 no CPT 5.8µM* and HT1080-NT tox inconclusive.
Screening c1ccc(Cn2c(Cn3c(-c4cnccn4)nc4ccccc43)nc3ccccc32)cc1 returned KB-V1 cytotox 9.2µM*, KB-3-1 tox inactive, HT1080 IDH1KD tx -16.1%, TDP1 cell CPT 25.9µM*, DT40 TDP1 no CPT inconclusive and HT1080-NT tox inconclusive.
Screening COc1cc2c(cc1OC)C(COc1cc(C)cc(C)c1)N(C(=O)C(C)(C)C)CC2 (configuration not stated) returned KB-V1 cytotox inactive, KB-3-1 tox inactive, TDP1 cell CPT inconclusive and DT40 TDP1 no CPT 25.9µM*.
COc1ccc(Cn2c(C(=O)O)c(CNC3CCCCCC3)c3ccc(OC)cc32)cc1 was read as KB-V1 cytotox inconclusive, KB-3-1 tox inconclusive, TDP1 cell CPT 16.4µM* and DT40 TDP1 no CPT inconclusive.
`O=C(COC(=O)c1cccc(S(=O)(=O)N2CCCCC2)c1)NCc1cccc(Cl)c1` gave KB-V1 cytotox inconclusive, KB-3-1 tox inactive, HT1080 IDH1KD tx -4.9%, TDP1 cell CPT 0.0%, DT40 TDP1 no CPT 0.6% and HT1080-NT tox -1.6%.
Screening CCOC(=O)C1=C(C)N(CCCCCC(=O)O)C(=O)NC1c1ccc([N+](=O)[O-])cc1 (configuration not stated) returned KB-V1 cytotox inactive, KB-3-1 tox inactive, HT1080 IDH1KD tx 1.5%, TDP1 cell CPT 15.7%, DT40 TDP1 no CPT -8.0% and HT1080-NT tox 3.3%.
For COc1ccccc1CNC(=O)c1cc2ccc3ccc(C)[nH]c3c2n1 the results were KB-V1 cytotox inconclusive, KB-3-1 tox inactive, TDP1 cell CPT 18.4µM* and DT40 TDP1 no CPT 16.4µM*.
`Cc1ccccc1OCc1nnc(SCC(=O)Nc2ccc3nc(SCC(=O)NC(C)(C)C)sc3c2)n1C` gave KB-V1 cytotox inactive, KB-3-1 tox inactive, HT1080 IDH1KD tx -16.0%, TDP1 cell CPT 18.4µM*, DT40 TDP1 no CPT inconclusive and HT1080-NT tox -6.1%.
For O=C(NC(=S)Nc1ccc(S(=O)(=O)N2CCCC2)cc1)c1cccs1 the results were KB-V1 cytotox 10.3µM*, KB-3-1 tox inactive, HT1080 IDH1KD tx 1.0%, TDP1 cell CPT inconclusive, DT40 TDP1 no CPT inconclusive and HT1080-NT tox 0.3%.
CCN(CC)C(=O)CC(c1ccc(N(C)C)cc1)c1c(OC)cc(OC)c2c(-c3ccccc3)cc(=O)oc12 (configuration not stated) was read as KB-V1 cytotox inactive, KB-3-1 tox inactive, HT1080 IDH1KD tx -19.1%, TDP1 cell CPT inconclusive, DT40 TDP1 no CPT inconclusive and HT1080-NT tox -21.6%.
O=C(N/N=C/c1cc2c(cc1Br)OCO2)c1cccnc1 was read as KB-V1 cytotox inconclusive, KB-3-1 tox inactive, HT1080 IDH1KD tx 0.9%, TDP1 cell CPT 4.9%, DT40 TDP1 no CPT inconclusive and HT1080-NT tox 0.9%.
COc1ccc(Nc2ccc(S(=O)(=O)N3CCCCCC3)cc2[N+](=O)[O-])cc1 was read as KB-V1 cytotox 2.91µM*, KB-3-1 tox inconclusive, HT1080 IDH1KD tx -16.1%, TDP1 cell CPT inconclusive, DT40 TDP1 no CPT 23.1µM* and HT1080-NT tox -13.8%.
Screening Cc1cc(C)n(CCc2nc3c4ccccc4nc(SCc4ccc(Cl)cc4)n3n2)n1 returned KB-V1 cytotox inactive, KB-3-1 tox inactive, TDP1 cell CPT 7.4% and DT40 TDP1 no CPT 4.4%.
COc1ccc2[nH]c(=O)c(CN(Cc3cccs3)C(=S)NCC3CCCO3)cc2c1 (configuration not stated) was read as KB-V1 cytotox inconclusive, KB-3-1 tox inactive, HT1080 IDH1KD tx -0.5%, TDP1 cell CPT 23.1µM*, DT40 TDP1 no CPT 23.1µM* and HT1080-NT tox 6.9%.
CCOC(=O)c1ccc(NC(=O)CN2c3ccccc3S(=O)(=O)c3ccccc32)cc1 was read as KB-V1 cytotox inactive, KB-3-1 tox inactive, TDP1 cell CPT inconclusive and DT40 TDP1 no CPT inconclusive.
CCOC(=O)CNCCC(=O)c1ccc(Br)cc1 was read as KB-V1 cytotox inactive, KB-3-1 tox inactive, HT1080 IDH1KD tx 4.8%, TDP1 cell CPT 5.8µM*, DT40 TDP1 no CPT 6.51µM* and HT1080-NT tox -1.9%.
`Cc1nc(-c2ccc(S(=O)(=O)Nc3cccc(Cl)c3)cc2)co1` gave KB-V1 cytotox inactive, KB-3-1 tox inactive, HT1080 IDH1KD tx 2.7%, TDP1 cell CPT -27.5%, DT40 TDP1 no CPT 6.0% and HT1080-NT tox -9.2%.
NC(=O)C1CCCN(C(=O)CCC(=O)c2cccs2)C1 (configuration not stated) was read as KB-V1 cytotox inactive, KB-3-1 tox inactive, HT1080 IDH1KD tx 9.1%, TDP1 cell CPT 12.1%, DT40 TDP1 no CPT 8.9% and HT1080-NT tox 4.6%.
CSCc1nc2sc(C(=O)Nc3nc(C)cs3)c(C)c2c(=O)[nH]1 was read as KB-V1 cytotox inactive, KB-3-1 tox inactive, HT1080 IDH1KD tx -19.7%, TDP1 cell CPT inconclusive, DT40 TDP1 no CPT inconclusive and HT1080-NT tox -12.6%.
Screening Cc1cc(S(=O)(=O)n2[nH]c(=O)c(CCO)c2C)c(Cl)cc1Cl returned HT1080 IDH1KD tx 0.6%, TDP1 cell CPT 16.4µM*, DT40 TDP1 no CPT inconclusive and HT1080-NT tox 0.0%.
Screening C[C@H](O)[C@@H]1C(=O)N2CCc3ccc(-c4ccccc4)cc3[C@@H]2C[C@@H]1N(C)C(=O)c1ccc(C#N)cc1 returned KB-V1 cytotox inactive, KB-3-1 tox inactive, HT1080 IDH1KD tx -4.7%, TDP1 cell CPT inconclusive, DT40 TDP1 no CPT inconclusive and HT1080-NT tox -0.3%.
For O=C1CC(c2cccc(O)c2)c2cc3c(cc2N1)OCO3 (configuration not stated) the results were KB-V1 cytotox inactive, KB-3-1 tox inactive, TDP1 cell CPT -1.4% and DT40 TDP1 no CPT -12.7%.
For Fc1ccc(Nc2ccc3ccccc3n2)c(F)c1 the results were KB-V1 cytotox inactive, KB-3-1 tox inactive, HT1080 IDH1KD tx -2.8%, TDP1 cell CPT -29.5%, DT40 TDP1 no CPT -25.4% and HT1080-NT tox -3.3%.
